# Test results as given in PubChem BioAssay (EPA / NIEHS).
# The source made the active and inactive calls. The calls were made as follows: active = hit-call score of the fitted dose curve at least 0.9, where 1 is the maximum; inactive = score below 0.9.
# Key:
# [1] = APR_HepG2_CellCycleArrest_24hr: Apredica 24-hour HepG2 Assay for Cell Cycle Arrest (AID 2282905); settings: imaging, actives raise or lower the signal;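 also: cell cycle arrest scored as ratio of 2N to 4N nuclear DNA content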
# Outline: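 Compounds (0.39 to 200 uM, final DMSO 0.5% v/v) are applied to HepG2 cells for 24 hours; cells are then fixed, permeabilized and nuclei labeled with Hoechst 33342. Automated imaging measures DNA content, and activity is fitted in both directions against DMSO.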
# [2] = APR_HepG2_NuclearSize_24hr: Apredica 24-hour HepG2 Assay for Nuclear Size (AID 2282907); settings: high-content imaging, actives raise or lower the signal
# Outline: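 Nuclear size is measured by fluorescence high-content imaging of Hoechst-labelled HepG2 nuclei after 24 hr of treatment (0.39–200 uM, 0.5% DMSO). Cells are fixed in 3.7% formaldehyde before staining, and DMSO serves as the baseline for bidirectional curve fitting.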
# [3] = APR_HepG2_CellLoss_24hr: Apredica 24-hour HepG2 Assay for Cell Loss (AID 2282908); settings: high-content imaging;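 as to AC50: fit in both directions so a hit may be cell loss or gain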
# Outline: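 Nuclear count serves as the viability measure: treated cells are fixed, permeabilized and labelled with Hoechst 33342, and six images per well are analysed to identify valid nuclei. Doses span 0.39–200 uM, and activity in either direction is scored against DMSO.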
# [4] = APR_HepG2_MicrotubuleCSK_24hr: Apredica 24-hour HepG2 Assay for Microtubule CSK Stabilty (AID 2282909); settings: HepG2 microtubule cytoskeleton imaging, actives raise or lower the signal
# Outline: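 Compounds were applied to HepG2 cells for 24 hours across 0.39–200 uM in duplicate, with final DMSO at 0.5% v/v. Fixed, permeabilized cells were labeled for alpha-tubulin and nuclei, and tubulin fluorescence was quantified by imaging, fitted bidirectionally against DMSO.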
# [5] = APR_HepG2_MitoticArrest_24hr: Apredica 24-hour HepG2 Assay for Mitotic Arrest (AID 2282910); settings: high-content imaging, actives raise or lower the signal
# Outline: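 Treatment lasted 24 hr in the human HepG2 line at 0.39–200 uM, solvent held at 0.5% DMSO. Fixed cells were stained with Hoechst 33342 and anti-phospho-histone H3, imaged at 20x, and analysed by gain- or loss-of-signal fitting against DMSO.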
# [6] = APR_HepG2_MitoMembPot_24hr: Apredica 24-hour HepG2 Assay for Mitochondrial Membrane Potential (AID 2282911); settings: imaging, actives raise or lower the signal
# Outline: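 HepG2, 24 hr dosing, 10 concentrations 0.39–200 uM, 0.5% DMSO final. Live-cell MitoTracker Red CMXRos 250 nM 30 min, then 3.7% formaldehyde fix. HCS fluorescence imaging, 20x; bidirectional fit vs DMSO baseline.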
# [7] = APR_HepG2_MitoMass_24hr: Apredica 24-hour HepG2 Assay for Mitochondrial Mass (AID 2282912); settings: high-content imaging, actives raise or lower the signal
# Outline: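 After 24 hr of treatment at 0.39 to 200 uM, HepG2 cells take up 250 nM MitoTracker Red CMXRos for 30 min and are then fixed with 3.7% formaldehyde. Per-well images are quantified, and any change in either direction is scored against solvent.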
# [8] = APR_HepG2_p53Act_24hr: Apredica 24-hour HepG2 Assay for p53 Activation (AID 2282913); settings: high-content imaging, actives raise or lower the signal;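 also: p53 protein immunofluorescence averaged per cell in HepG2 with Hoechst nuclei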
# Outline: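 Read-out: Cy5 immunofluorescence for p53 in fixed, permeabilized HepG2, imaged by HCS with Hoechst-defined nuclei. Dosing was 24 hr at 0.39–200 uM in 0.5% DMSO. Curves were fitted bidirectionally relative to DMSO.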
# [9] = APR_HepG2_CellCycleArrest_72hr: Apredica 72-hour HepG2 Assay for Cell Cycle Arrest (AID 2282914); settings: high-content imaging, actives raise or lower the signal
# Outline: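 HepG2, 72 hr exposure, 10-point 0.39–200 uM, duplicate, 0.5% DMSO final. Fix 3.7% formaldehyde 30 min RT, Triton X-100 0.5%, Hoechst 33342 2 ug/mL. ArrayScan 20x, six fields/well; DNA content per nucleus; bidirectional fit vs DMSO.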
# [10] = APR_HepG2_CellLoss_72hr: Apredica 72-hour HepG2 Assay for Cell Loss (AID 2282915); settings: high-content imaging
# Outline: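 HepG2 cells were exposed for 72 hr to compounds at 0.39–200 uM (ten concentrations, duplicate) in 0.5% v/v final DMSO. Nuclei were stained with Hoechst 33342 after 3.7% formaldehyde fixation, imaged at 20x, and counted; fits bidirectional versus DMSO.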
# [11] = APR_HepG2_P-H2AX_72hr: Apredica 72-hour HepG2 Assay for H2AX Phosphorylation (AID 2282916); settings: imaging, actives raise or lower the signal;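 also: phospho-histone H2A.x immunostain intensity per cell marking DNA damage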
# Outline: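 Human hepatoma HepG2 cells are dosed across ten concentrations (0.39 to 200 uM, 0.5% v/v DMSO) and incubated 72 hr. Phospho-histone H2A.x is then detected by antibody staining alongside c-Jun and Hoechst, and quantified by automated fluorescence imaging.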
# [12] = APR_HepG2_MitoMembPot_72hr: Apredica 72-hour HepG2 Assay for Mitochondrial Membrane Potential (AID 2282917); settings: imaging, actives raise or lower the signal
# Outline: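 HepG2 cells exposed 72 h to compounds at 0.39–200 uM (0.5% v/v DMSO, duplicates); MitoTracker Red CMXRos 250 nM loaded 30 min before 3.7% formaldehyde fixation, imaged by HCS fluorescence. Bidirectional fit versus DMSO.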
# [13] = APR_HepG2_MitoticArrest_72hr: Apredica 72-hour HepG2 Assay for Mitotic Arrest (AID 2282918); settings: high-content imaging, actives raise or lower the signal
# Outline: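 HepG2, 72 hr exposure, 0.39–200 uM in duplicate, 0.5% v/v DMSO final. Formaldehyde-fixed, Triton-permeabilized, anti-phospho-histone H3/FITC plus Hoechst. ArrayScan imaging at 20x; curves fit bidirectionally against DMSO baseline.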
# [14] = APR_HepG2_MicrotubuleCSK_72hr: Apredica 72-hour HepG2 Assay for Microtubule CSK Stabilty (AID 2282919); settings: HepG2 microtubule cytoskeleton, high-content imaging, actives raise or lower the signal
# Outline: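 Ten-point dosing (0.39–200 uM, 0.5% DMSO) of HepG2 for 72 hr, with taxol as the cytoskeletal positive control. The cells were formaldehyde-fixed and then stained with alpha-tubulin/Cy5 and Hoechst. Imaging at 20x used a −2 um Z offset for tubulin.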
# [15] = APR_HepG2_P-H2AX_24hr: Apredica 24-hour HepG2 Assay for H2AX Phosphorylation (AID 2282920); settings: high-content imaging, actives raise or lower the signal
# Outline: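 HCS fluorescence imaging of phospho-H2A.x immunostain (with Hoechst 33342 nuclear counterstain) in HepG2 after 24 hr compound exposure; 10 concentrations, 0.39–200 uM, duplicate wells, 0.5% v/v DMSO. Gain or loss of signal fitted relative to DMSO baseline.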
# [16] = APR_HepG2_StressKinase_72hr: Apredica 72-hour HepG2 Assay for Stress Kinase (AID 2282921); settings: HepG2 stress kinase (phospho-c-Jun) imaging, actives raise or lower the signal
# Outline: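 After a 72 h compound treatment spanning 0.39 to 200 uM, formaldehyde-fixed cells are labelled for phosphorylated c-Jun and nuclei, imaged by automated fluorescence microscopy, and activity is fitted in both directions relative to DMSO controls.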
# [17] = APR_HepG2_StressKinase_24hr: Apredica 24-hour HepG2 Assay for Stress Kinase (AID 2282922); settings: HepG2 stress kinase (phospho-c-Jun) imaging, actives raise or lower the signal
# Outline: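 After 24 hr compound treatment (up to 200 uM, final DMSO 0.5% v/v), HepG2 cells are fixed and multiplex-labeled; phospho-c-Jun intensity is captured by high-content fluorescence imaging and analyzed relative to DMSO.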
# [18] = APR_HepG2_p53Act_72hr: Apredica 72-hour HepG2 Assay for p53 Activation (AID 2282923); settings: high-content imaging, actives raise or lower the signal;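 also: average cellular p53 protein immunofluorescence intensity in HepG2 cells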
# Outline: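 Imaging-based endpoint: after 72 hr compound exposure (up to 200 uM, 0.5% DMSO), fixed and permeabilized monolayers were labelled with anti-p53 antibody and imaged; signal change in either direction was fitted relative to DMSO controls.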
# [19] = APR_HepG2_MitoMass_72hr: Apredica 72-hour HepG2 Assay for Mitochondrial Mass (AID 2282924); settings: high-content imaging, actives raise or lower the signal;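 also: MitoTracker Red CMXRos stain intensity per cell imaged as mitochondrial mass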
# Outline: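 Steps: treat HepG2 72 hr (0.39–200 uM, duplicate wells); load MitoTracker Red CMXRos, 250 nM, 30 min; fix with 3.7% formaldehyde, permeabilise with 0.5% Triton X-100; capture images, nuclei via Hoechst 33342; fit bidirectionally against DMSO.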
# [20] = APR_HepG2_NuclearSize_72hr: Apredica 72-hour HepG2 Assay for Nuclear Size (AID 2282925); settings: high-content imaging, actives raise or lower the signal
# Outline: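 Compounds (0.39–200 uM, final DMSO 0.5%) were applied to HepG2 for 72 hr. Cells were then formaldehyde-fixed, permeabilized and labelled with Hoechst 33342. Nuclear diameter was quantified from six images per well.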
smiles,measurement,setting,value
O=C(O)Cc1cc(I)c(Oc2ccc(O)c(I)c2)c(I)c1,outcome,[1],inactive
same,outcome,[2],inactive
same,outcome,[3],inactive
same,outcome,[4],inactive
same,outcome,[5],inactive
same,outcome,[6],inactive
same,outcome,[7],inactive
same,outcome,[8],inactive
same,outcome,[9],inactive
same,outcome,[10],inactive
same,outcome,[11],inactive
same,outcome,[12],inactive
same,outcome,[13],inactive
same,outcome,[14],inactive
same,outcome,[15],inactive
same,outcome,[16],inactive
same,outcome,[17],inactive
same,outcome,[18],inactive
same,outcome,[19],inactive
same,outcome,[20],inactive
Cc1cccc2ccccc12,outcome,[1],inactive
same,outcome,[2],inactive
same,outcome,[3],inactive
same,outcome,[4],inactive
same,outcome,[5],inactive
same,outcome,[6],inactive
same,outcome,[7],inactive
same,outcome,[8],inactive
same,outcome,[9],inactive
same,outcome,[10],inactive
same,outcome,[11],inactive
same,outcome,[12],inactive
same,outcome,[13],inactive
same,outcome,[14],inactive
same,outcome,[15],inactive
same,outcome,[16],inactive
same,outcome,[17],inactive
same,outcome,[18],inactive
same,outcome,[19],inactive
same,outcome,[20],inactive
CCN(Cc1cccnc1)C(=O)c1cccc(Cl)c1[C@]1(C)C(=O)N(Cc2ccc(OC)cc2OC)c2ccc(Cl)cc21,outcome,[1],inactive
same,outcome,[2],inactive
same,outcome,[3],inactive
same,outcome,[4],inactive
same,outcome,[5],inactive
same,AC50,[6],50.3 µM (active)
same,outcome,[7],inactive
same,outcome,[8],inactive
same,outcome,[9],inactive
same,AC50,[10],14.4 µM (active)
same,AC50,[11],20.3 µM (active)
same,outcome,[12],inactive
same,AC50,[13],21.8 µM (active)
same,outcome,[14],inactive
same,outcome,[15],inactive
same,outcome,[16],inactive
same,outcome,[17],inactive
same,AC50,[18],29.4 µM (active)
same,outcome,[19],inactive
same,outcome,[20],inactive
CCCCCCCC[Si](OCC)(OCC)OCC,outcome,[1],inactive
same,outcome,[2],inactive
same,AC50,[3],118 µM (active)
same,outcome,[4],inactive
same,outcome,[5],inactive
same,AC50,[6],29.8 µM (active)
same,outcome,[7],inactive
same,outcome,[8],inactive
same,AC50,[9],30 nM (active)
same,AC50,[10],34 µM (active)
same,AC50,[11],19.8 µM (active)
same,outcome,[12],inactive
same,AC50,[13],115 µM (active)
same,outcome,[14],inactive
same,outcome,[15],inactive
same,AC50,[16],100 µM (active)
same,outcome,[17],inactive
same,AC50,[18],19.8 µM (active)
same,AC50,[19],41.2 µM (active)
same,outcome,[20],inactive
CC[C@H](NC(=O)c1cc(F)ccc1NS(=O)(=O)c1cccc2cccnc12)c1ccccc1,outcome,[1],inactive
same,outcome,[2],inactive
same,outcome,[3],inactive
same,outcome,[4],inactive
same,outcome,[5],inactive
same,AC50,[6],105 µM (active)
same,outcome,[7],inactive
same,outcome,[8],inactive
same,outcome,[9],inactive
same,AC50,[10],78.4 µM (active)
same,outcome,[11],inactive
same,outcome,[12],inactive
same,AC50,[13],92.5 µM (active)
same,outcome,[14],inactive
same,outcome,[15],inactive
same,outcome,[16],inactive
same,outcome,[17],inactive
same,outcome,[18],inactive
same,outcome,[19],inactive
same,outcome,[20],inactive
O=C1CCC(C2CCCCC2)CC1,outcome,[1],inactive
same,outcome,[2],inactive
same,outcome,[3],inactive
same,outcome,[4],inactive
same,outcome,[5],inactive
same,AC50,[6],19.8 µM (active)
same,outcome,[7],inactive
same,outcome,[8],inactive
same,outcome,[9],inactive
same,outcome,[10],inactive
same,outcome,[11],inactive
same,outcome,[12],inactive
same,outcome,[13],inactive
same,outcome,[14],inactive
same,outcome,[15],inactive
same,outcome,[16],inactive
same,outcome,[17],inactive
same,outcome,[18],inactive
same,outcome,[19],inactive
same,outcome,[20],inactive
